Laboratory results: PubChem BioAssay (NCATS)
Records with an inconclusive call do not appear. A call without a number means that no potency is given here. Active and inactive are the calls of the source. Calls come from the whole dose curve; as a rule, active = well fitted cell-killing curve with a large enough effect; inconclusive = small, poorly fitted or top-dose-only effect, or effect the other way; inactive = no such curve, though single readings can be large or run the other way.

Test: Quantitative High-Throughput drug screen in 47 multiple myeloma cell lines against the NCATS MIPE library collection: U266_ATCC cell viability assay (AID 1919864); note: nearly all actives have a fitted effect of over 35% in size
Conditions: U266 myeloma viability, CellTiter-Glo ATP luminescence, 48 h; series mostly up to 45.8 µM
In short: (§1)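 Inhibition of viability over 48 h was scored by ATP content (CellTiter-Glo) in 500-cell wells. Zero and full viability were defined by media-only and DMSO-only wells.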
Potency is the fitted concentration of half-maximal effect.

SMILES | Potency
CN1[C@H]2CC[C@H]1CC(OC(=O)c1c[nH]c3ccccc13)C2 (stereo not given in full) | 10.5 µM (active)
N#CC1(c2cccc(C(=O)Nc3cc(Oc4ccc5nc(NC(=O)C6CC6)sc5n4)ccc3F)c2Cl)CC1 | 5.26 µM (active)
Cc1ccc2c(c1)c1c(n2CCc2ccc(C)nc2)CCN(C)C1 | inactive
Cc1cc2c(cc1C1(c3ccc(C(=O)O)cn3)CC1)C(C)(C)CCC2(C)C | inactive
CCCCc1ccc(NS(=O)(=O)c2ccc(C)c(C(=O)N3CCN(c4cccc(C)c4C)CC3)c2)cc1 | 13.2 µM (active)
COc1nc(C)cnc1NS(=O)(=O)c1cccnc1-c1ccc(-c2nnco2)cc1 | inactive
N#Cc1ccc(Oc2ccc3c(c2)COB3O)cc1 | inactive
C[C@]12C=CC(=O)C=C1CC[C@@H]1[C@@H]2[C@@H](O)C[C@@]2(C)[C@@H]1CC[C@]2(O)C(=O)CO | inactive
Cc1cnc(-c2cc(N3CCN(C(=O)CCS(C)(=O)=O)CC3)ncc2Cl)c(C)c1 | inactive
C[C@]12CCC3=C4CCC(=O)C=C4CC[C@@H]3[C@H]1CC[C@@]2(O)CC#N | inactive
COc1ccc2c(c1)CC[C@H]1[C@@H]2CC[C@]2(C)[C@@H](NCCCCCCN3C(=O)C=CC3=O)CC[C@H]12 | 20.9 µM (active)
Cc1ccc(C(=O)N(CCCN)[C@@H](c2nc3cc(Cl)ccc3c(=O)n2Cc2ccccc2)C(C)C)cc1 | 26.4 µM (active)
C[C@@]1(c2cc(-c3cncnc3)c(F)cc2F)CCSC(N)=N1 | inactive
COc1nccc(-c2c(-c3ccc(F)cc3)ncn2C2CCNCC2)n1 | inactive
NC(=O)c1ccc(N(C(N)=O)c2c(F)cccc2F)nc1-c1ccc(F)cc1F | inactive
CCCCCCCCCCCCCCCC(=O)O[C@H]1[C@@H](O)[C@@H](O)[C@@H]([C@H](NC(=O)[C@@H]2C[C@@H](CCC)CN2C)[C@H](C)Cl)O[C@@H]1SC | 18.7 µM (active)

Test: Quantitative High-Throughput drug screen in 47 multiple myeloma cell lines against the NCATS MIPE library collection: XG6_PLB cell viability assay (AID 1919865); note: nearly all actives have a fitted effect of over 40% in size
Conditions: XG6 myeloma viability, CellTiter-Glo ATP luminescence, 48 h; series mostly up to 45.8 µM
In short: as §1

SMILES | Potency
CN1[C@H]2CC[C@H]1CC(OC(=O)c1c[nH]c3ccccc13)C2 (stereo not given in full) | 16.6 µM (active)
N#CC1(c2cccc(C(=O)Nc3cc(Oc4ccc5nc(NC(=O)C6CC6)sc5n4)ccc3F)c2Cl)CC1 | 1.48 µM (active)
Cc1ccc2c(c1)c1c(n2CCc2ccc(C)nc2)CCN(C)C1 | 16.6 µM (active)
O=c1cc(-c2ccc(O)c(O)c2)oc2cc(O)cc(O)c12 | 14.8 µM (active)
CCCCC(C=O)NC(=O)C(CC(C)C)NC(=O)OCc1ccccc1 (stereo not given) | inactive
COc1nc(C)cnc1NS(=O)(=O)c1cccnc1-c1ccc(-c2nnco2)cc1 | inactive
N#Cc1ccc(Oc2ccc3c(c2)COB3O)cc1 | 16.6 µM (active)
N[C@@H](CC(=O)N1CCn2c(nnc2C(F)(F)F)C1)Cc1cc(F)c(F)cc1F | inactive
C[C@]12C=CC(=O)C=C1CC[C@@H]1[C@@H]2[C@@H](O)C[C@@]2(C)[C@@H]1CC[C@]2(O)C(=O)CO | inactive
Cc1cnc(-c2cc(N3CCN(C(=O)CCS(C)(=O)=O)CC3)ncc2Cl)c(C)c1 | 14.8 µM (active)
CCC(=O)NCC[C@@H]1CCc2ccc3c(c21)CCO3 | inactive
COc1ccc2c(c1)CC[C@H]1[C@@H]2CC[C@]2(C)[C@@H](NCCCCCCN3C(=O)C=CC3=O)CC[C@H]12 | inactive
CNC(=O)c1c(-c2ccc(F)cc2)oc2cc(N(CCO)S(C)(=O)=O)c(C3CC3)cc12 | 18.7 µM (active)
CCCCC[C@H](O)C=C[C@H]1[C@H](O)CC(=O)[C@H]1CCCCCCC(=O)O | inactive
NC(=O)c1ccc(N(C(N)=O)c2c(F)cccc2F)nc1-c1ccc(F)cc1F | 1.48 µM (active)
CC=C(C(=CC)c1ccc(O)cc1)c1ccc(O)cc1 | 18.7 µM (active)

Test: Quantitative High-Throughput drug screen in 47 multiple myeloma cell lines against the NCATS MIPE library collection: XG1_PLB cell viability assay (AID 1919866); note: nearly all actives have a fitted effect of over 35% in size
Conditions: CellTiter-Glo ATP, 48 h; series mostly up to 45.8 µM
In short: as §1

SMILES | Potency
CC(C)c1onc(-c2c(Cl)cccc2Cl)c1COc1ccc(C=Cc2cccc(C(=O)O)c2)c(Cl)c1 | inactive
N#CC1(c2cccc(C(=O)Nc3cc(Oc4ccc5nc(NC(=O)C6CC6)sc5n4)ccc3F)c2Cl)CC1 | 2.35 µM (active)
Cc1nc2c([nH]1)CCN(C(=O)c1ccc(NC(=O)c3ccccc3-c3ccccc3)cc1)c1ccccc1-2 | inactive
CCCCC(C=O)NC(=O)C(CC(C)C)NC(=O)OCc1ccccc1 (stereo not given) | inactive
Cc1cc2c(cc1C1(c3ccc(C(=O)O)cn3)CC1)C(C)(C)CCC2(C)C | inactive
N[C@@H](CC(=O)N1CCn2c(nnc2C(F)(F)F)C1)Cc1cc(F)c(F)cc1F | inactive
Cc1cnc(-c2cc(N3CCN(C(=O)CCS(C)(=O)=O)CC3)ncc2Cl)c(C)c1 | 16.6 µM (active)
CN(C)CCOc1cc(-c2cn[nH]c2)ccc1NC(=O)C1COc2ccccc2O1 (stereo not given) | 2.35 µM (active)
CCC[C@@H](NC(=O)[C@@H]1[C@H]2CCC[C@@H]2CN1C(=O)[C@@H](NC(=O)[C@@H](NC(=O)c1cnccn1)C1CCCCC1)C(C)(C)C)C(=O)C(=O)NC1CC1 | 14.8 µM (active)
C[C@]12CCC3=C4CCC(=O)C=C4CC[C@@H]3[C@H]1CC[C@@]2(O)CC#N | inactive
COc1ccc2c(c1)CC[C@H]1[C@@H]2CC[C@]2(C)[C@@H](NCCCCCCN3C(=O)C=CC3=O)CC[C@H]12 | inactive
COc1ccc(C=CC(=O)Nc2ccccc2C(=O)O)cc1OC | 6.62 µM (active)
CNC(=O)c1c(-c2ccc(F)cc2)oc2cc(N(CCO)S(C)(=O)=O)c(C3CC3)cc12 | 20.9 µM (active)
CCCCC[C@H](O)C=C[C@H]1[C@H](O)CC(=O)[C@H]1CCCCCCC(=O)O | inactive
NC(=O)c1ccc(N(C(N)=O)c2c(F)cccc2F)nc1-c1ccc(F)cc1F | 2.96 µM (active)
CC(C)(C)c1[nH]cnc1C=c1[nH]c(=O)c(=Cc2ccccc2)[nH]c1=O | inactive
Cc1c(-c2cccc3c(CCCOc4cccc5ccccc45)c(C(=O)O)n(Cc4cccnc4)c23)c(COc2ccc(N3CCN([S+](=O)([O-])N(C)C)CC3)cc2)nn1C | inactive
CCCCCCCCCCCCCCCC(=O)O[C@H]1[C@@H](O)[C@@H](O)[C@@H]([C@H](NC(=O)[C@@H]2C[C@@H](CCC)CN2C)[C@H](C)Cl)O[C@@H]1SC | inactive
